This excerpt belongs to a sample that is enriched for hits.
Shiga inhibitor – A qHTS for Small Molecule Inhibitors of Shiga Toxin; Vero cells, Shiga toxin protein synthesis inhibition reporter; inhibition, % at 38.7 µM; actives 9.2% (n = 290,000); AID 2315, 2010; in the data active means inhibition mostly above about 28%, no sharp cut-off; inactive means mostly below about 43%; further: 0% is about no effect
LmPK inhibitor – qHTS Assay for Inhibitors of Leishmania Mexicana Pyruvate Kinase (LmPK). actives 0.37% (n = 290,000). purified LmPK, Kinase-Glo ATP luminescence, 1 h. Q27686. Potency, µM (doses to about 57.5 µM), for inactives: top-dose activity change, negative = inhibition, most hits filed as inhibitors; further: potency means the concentration at half of the fitted maximal effect; on the % scale 0 is the no-effect control and ±100 the full control effect
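Screened at intermediate enzyme activity to detect both inhibitors and activators: LmPK at 0.1 nM, with a 0.5 nM enzyme column as activation reference. PEP 0.5 mM, ADP 0.1 mM; ATP detected by luminescence after 1 h.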
FBPA Giardia inh – qHTS Assay for Inhibitors of Fructose-1,6-bisphosphate Aldolase from Giardia Lamblia; Potency, µM (series often up to 59.6 µM), for inactives: at the top dose activity, negative = inhibition, actives largely listed as inhibitors; actives 0.71% (n = 290,000); purified Giardia FBPA; AID 2451, 2010; further: potency means the concentration at half of the fitted maximal effect; on the % scale 0 is the no-effect control and ±100 the full control effect; nearly all actives have a fitted effect of over 55% in size
Target sequence (A8B2U2 whole entry, looked up): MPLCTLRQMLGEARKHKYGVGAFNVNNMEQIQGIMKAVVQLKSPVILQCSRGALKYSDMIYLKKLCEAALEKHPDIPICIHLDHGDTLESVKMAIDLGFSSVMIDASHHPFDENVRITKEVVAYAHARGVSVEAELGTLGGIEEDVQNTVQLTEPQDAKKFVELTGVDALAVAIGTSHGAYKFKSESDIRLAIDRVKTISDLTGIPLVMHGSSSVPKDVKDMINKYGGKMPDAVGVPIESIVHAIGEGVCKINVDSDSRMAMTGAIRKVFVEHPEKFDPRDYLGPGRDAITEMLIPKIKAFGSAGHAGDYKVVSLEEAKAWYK
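Giardia FBPA (40 nM reagent) was preincubated 10 min at RT with compound (up to 57.5 uM final), then substrate plus GAPDH/TPI/NAD/arsenate coupling system with diaphorase/resazurin was added; resorufin fluorescence (525/598 nm) was read after 20 min.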
RE007 growth inh – qHTS Assay for Inhibitors of the HIV-1 protein Vpr; AID 651644, 2012; actives 0.21% (n = 360,000); S. pombe RE007 Vpr strain, BacTiter-Glo ATP luminescence, 24 h; Potency, µM (titrated, usually from 92.2 µM), without a hit: at the highest dose activity change, negative = less growth, actives largely listed as inhibitors; active means well fitted falling curve with a large enough effect; inconclusive means small, poorly fitted or top-dose-only effect; inactive means no such curve, though single readings can be large or run the other way; further: potency means the concentration at half of the fitted maximal effect; on the % scale 0 is the no-effect control and ±100 the full control effect; nearly all actives have a fitted effect of over 50% in size
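Fission yeast strain RE007, carrying one chromosomally integrated HIV-1 vpr copy, was seeded at OD 0.01 in PMG+AL medium with 23 nL pinned compound. After 24 h at 30 °C and 99% humidity, viability was read by BacTiter-Glo luminescence.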
TbPYK inhibitor – qHTS of Trypanosoma Brucei Inhibitors. pyruvate kinase (Trypanosoma brucei), Q57TT1. TbPYK enzyme, Kinase-Glo Plus ATP luminescence, 45 min. Potency, µM (series often up to 76.8 µM), inactives show at the top dose activity, negative = inhibition, hits mostly inhibitors. actives 0.12% (n = 410,000). AID 624173, 2012; further: potency means the concentration at half of the fitted maximal effect; on the % scale 0 is the no-effect control and ±100 the full control effect; nearly all actives have a fitted effect of over 50% in size
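ADP (130 uM final) triggers the TbPYK reaction after compound addition; incubation is 45 min at room temperature. Kinase-Glo Plus is then added and luminescence imaged. Normalized data are fitted to concentration-effect curves.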
CHX counter – Cycloheximide Counterscreen for Small Molecule Inhibitors of Shiga Toxin; cell reporter, cycloheximide protein synthesis inhibition counterscreen; actives 12% (n = 300,000); max response, %; AID 2314, 2010; in the data active means max response mostly above about 13%, no sharp cut-off; inactive means mostly below about 14%; further: read at 38.3 µM for the half of the compounds with a filed dose; 0% is about no effect
The depositor's hits bear a star; ? = inconclusive; . = no result given; [ ] = dose if it differs, or a comment. Unless noted, the call rests on the fitted dose curve; in most records, active means well fitted curve in the direction sought with a large enough effect; inconclusive means small, poorly fitted or top-dose-only effect, or another doubt; inactive means no such curve, though single readings can be large; an effect the other way counts as inactive or inconclusive.

SMILES	Shiga inhibitor	LmPK inhibitor	FBPA Giardia inh	RE007 growth inh	TbPYK inhibitor	CHX counter
CCN(CC)CCCNC(=O)C(=O)Nc1ccc2nc3n(c(=O)c2c1)CCCCC3	.	.	.	.	4%	.
O=C(CC1SC2=NCCN2C1=O)Nc1ccccc1 (centres undefined)	10	2%	-1%	-3%	5%	6
N/C(=N\OC(=O)c1ccc(Cl)cc1Cl)c1ccncc1	82*	-13%	3%	-10%	0%	30*
O=C(CN1C(=O)CC(c2ccco2)Sc2ccccc21)Nc1cccc(C(F)(F)F)c1 (centres undefined)	.	.	.	.	6%	.
CCCCNS(=O)(=O)c1ccc2nc(NC(=O)c3cccnc3)sc2c1	.	.	.	.	-1%	.
COc1ccccc1NS(=O)(=O)c1ccc(Br)s1	35	-1%	-1%	0%	-7%	-4
COc1cccc(CNC(=O)c2ccc(NC(=O)C3CCCO3)cc2)c1 (centres undefined)	-5	0%	6%	4%	-9%	1
CN1C(=O)C(=O)/C(=C(/O)c2ccccc2)C1c1ccccc1 (centres undefined)	2	-6%	-8%	-4%	4%	-3
CCN(CC)/C(Sc1ccccc1)=C(/C(Cl)=C(Cl)Cl)[N+](=O)[O-]	29	-1%	-16%	4%	2%	24*
CCC/C=C(\CCC)C(NS(=O)(=O)c1cccs1)c1ccc(C(=O)OC)cc1 (centres undefined)	.	.	-7%	.	.	.
Fc1cc(NCc2ccccc2)nc(NCc2ccccc2)n1	60*	-2%	-6%	-5%	3%	53*
CCCc1cnc2c(c1SCC(=O)N(C)c1ccccc1)c(=O)n(C)c(=O)n2C	.	.	.	.	-18%	.
Cc1cnc(CNc2ncnc3ccc(-c4c(C)noc4C)cc23)cn1	.	.	0%	.	.	.
CN(C)c1ncnc2sc(-c3ccccc3)cc12	40	3%	.	-19%	0%	16*
CC(=O)c1ccc(NC(=O)C2CCC(CNS(=O)(=O)c3ccc4c(c3)CCCC(=O)N4)CC2)cc1 (centres undefined)	.	.	.	.	1%	.
CCCCOC(=O)n1c(=S)oc2cc(Cl)ccc21	101*	-3%	0%	?	-10%	24*
COc1cccc(C(=O)NCc2cn3ccccc3n2)c1	.	.	.	.	0%	.
O=C(COC(=O)c1cccc2ccccc12)NCCCc1ccccc1	-4	-1%	1%	-1%	9%	2
O=C(Nc1ccc(NC(=O)c2ccc(Cl)cc2Cl)cc1)c1ccc2c(c1)OCO2	10	1%	3%	-13%	-3%	-1
O=C(Nc1sc2c(c1C(=O)O)CCC2)c1ccccc1	143*	-22%	-26%	-27%	-13%	41*
CC(C)N1CCc2c(sc(NC(=O)c3ccc([N+](=O)[O-])o3)c2C(N)=O)C1	14	-1%	-21%	.	.	28*
CCOC(=O)C1=C(O)/C(=C\c2cccs2)N=C1C	-13	5%	-6%	-20%	3%	-1
CC(C)CCn1c(=O)c2cccnc2n(CC(=O)Nc2ccccc2)c1=O	.	.	.	.	4%	.
COC(=O)c1c(SC)nc2ccccc2c1OCc1cccc(C)c1	.	.	.	.	-4%	.
COc1ccc(NC(=O)/C=C/c2cccc(F)c2)cn1	72*	-1%	-22%	-21%	3%	43*
SMILES	Shiga inhibitor	LmPK inhibitor	FBPA Giardia inh	RE007 growth inh	TbPYK inhibitor	CHX counter
Cc1cc(C)c(NC(=O)NC(=O)c2ccc(F)cc2)c(C)n1	34*	-4%	0%	-5%	-3%	28*
C/C(CCN1CCCc2nc(C)c(C)cc21)=N\O[C@@H](C)c1cn([C@H](CO)Cc2ccccc2)nn1	.	.	1%[12.9 µM]	.	.	.
Cc1cc(C(=O)NC2CCCc3c2cnn3-c2ccc(C(C)(C)C)cc2)nn1C (centres undefined)	-23	-10%	.	-10%	0%	-1
COc1ccc(Nc2cc(C(=O)NCCCN(C)Cc3ccccc3)c3ccccc3n2)cc1OC	.	.	.	.	-1%	.
CC(C)CC(=O)NC(=S)Nc1ccc(CN2CCOCC2)cc1	33*	0%	-3%	1%	-1%	11
O=C(Cc1ccccc1F)Nc1nc(-c2cccs2)cs1	50*	-2%	-10%	?	2%	37*
Cc1ccc(SCCc2cc[n+](CC(=O)c3ccccc3)cc2)cc1	125*	13%	-24%	10%	0%	51*
Cc1ccc(NC(=O)c2c(C)nc3ccccn23)cc1C	57*	1%	-9%	-1%	1%	41*
CN(C(=O)CSc1nnc(Nc2ccccc2)s1)c1c(N)n(Cc2ccccc2)c(=O)[nH]c1=O	97	-1%	-1%	-6%	-6%	29*
COC(=O)N1C(=O)[C@](c2ccsc2)(C(C)C)N1C(=O)OC	14	0%	-2%	-3%	-8%	20*
N#Cc1c(/N=C/N2CCOCC2)sc2c1CCCCC2	107*	-16%	-3%	27%	-1%	24
CCOCCCNC(=O)c1cccc(OC2CCN(S(C)(=O)=O)CC2)c1	35*	-2%	7%	-1%	-1%	30*
O=C(N/N=C/c1cn(-c2ccccc2)nc1-c1cc2ccccc2o1)c1cccnc1	106*	-1%	4%	-6%	4%	53*
CN1CCN(C(CNC(=O)C(=O)Nc2cccc(Cl)c2)c2ccc3c(c2)OCO3)CC1 (centres undefined)	.	.	.	.	7%	.
NC(=O)C1=NOC(CNc2ncc(C(F)(F)F)cc2Cl)C1 (centres undefined)	87*	3%	0%	1%	-2%	36*
COc1ccc2cc(-c3nc4ccccc4n3C)c(=O)oc2c1	67*	13%	-16%	13%	-11%	41*
Cc1ccc(CNC(=O)C(C)n2c(=O)cc(-c3ccccc3)c3c(C)nn(C)c32)cc1 (centres undefined)	.	.	.	.	-2%	.
O=C1CC(c2ccc3c(c2)OCO3)Sc2nc3ccccc3n21 (centres undefined)	106*	?	11%	-13%	-2%	51*
CC1=NC(=O)C(N=Nc2cccc(O)c2)N1c1ccccc1 (centres undefined)	55*	2%	-30%	-14%	0%	27*
Cc1ccc(S(=O)(=O)c2nnn3c2nc(N2CCCC(C)C2)c2cc(Cl)ccc23)cc1C (centres undefined)	.	.	.	.	-2%	.
COc1ccc(/C(N)=N/OC(=O)CC2CCCCC2)cc1	159*	-10%	.	-6%	5%	47*
CCCN(CC1CC1)C(=O)CCc1nnc(CCc2c[nH]c3ccccc23)o1	39	-6%	-2%	-9%	5%	8
